# Screens (PubChem)
# Shown are actives, neighbours in structure and some others; about 2.7% of the full set was active somewhere.
# Nrf2 activator: activates Nrf2 signaling; AREc32 ARE-luciferase reporter (MCF7-derived line), luminescence, 24 h; Potency, µM (titrated, usually from 46.1 µM), inactives show at the top dose activation, actives largely listed as activators; 410,000 tested, 0.31% active; AID 624171; further: potency means the concentration at half of the fitted maximal effect; % of control where 0% means no effect; nearly all actives have a fitted effect of over 65% in size
#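 Steps: seed AREc32_Fluc cells (1000/well, 5% FBS OPTI-MEM); incubate overnight at 37 deg C; add 23 nL compound; incubate 24 hr; add Steady-Glo; hold 30 min RT; read luminescence.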
# Nrf2 inh: Nrf2 pathway inhibition. A549 ARE-Fluc reporter, luciferase luminescence, 18-24 h. Potency, µM (doses to about 46 µM), for inactives: at the top dose activity change, negative = inhibition, actives largely listed as inhibitors. 360,000 tested, 2.1% active. AID 504444; further: potency means the concentration at half of the fitted maximal effect; on the % scale 0 is the no-effect control and ±100 the full control effect; nearly all actives have a fitted effect of over 60% in size
#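 Nrf2 function is reported as luminescence of an ARE-controlled luciferase in A549 cells. Compounds were tested at several concentrations, and a CellTiter-Fluor read on the same wells flagged cytotoxicity.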
# A549 viability: A549 cytotoxicity, counter-screen for Nrf2 inhibitors. 390,000 tested, 0.16% active. A549 ARE-Fluc cells, CellTiter-Fluor viability, 18-24 h. Potency, µM (series often up to 46 µM), inactives show at the top dose activity change, negative = cytotoxicity, actives largely listed as inhibitors; further: potency means the concentration at half of the fitted maximal effect; on the % scale 0 is the no-effect control and ±100 the full control effect
#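 A549 ARE-Fluc cells in 5% FBS OPTI-MEM, 5000 cells/well, rested 2 h then exposed to compounds in concentration-response for 18-24 h at 37 °C. Viability by CellTiter-Fluor fluorescence (Ex 405/Em 525) after 30 min; luciferase luminescence (BugLite, 15 min, RT) read afterwards.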
# ALOX12 inh: blocks human arachidonate 12S-lipoxygenase. P18054. purified 12hLO, xylenol orange hydroperoxide absorbance. Potency, µM (top dose mostly 108 µM), inactives show at the highest dose activity change, negative = inhibition, actives largely listed as inhibitors. 580,000 tested, 1.1% active. AID 1671190; further: potency means the concentration at half of the fitted maximal effect; on the % scale 0 is the no-effect control and ±100 the full control effect
#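 Purified human 12hLO (150 nM final) in 25 mM Hepes, 0.01% Triton X-100, pH 7.0 was preincubated 15 min at room temperature with compound. Then 40 uM arachidonic acid was added, 30 min. Hydroperoxide was read by Fe-XO absorbance ratio 573/405 nm.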
# LDHA inh: blocks human lactate dehydrogenase A. P00338. purified LDHA, NADH/diaphorase-resazurin fluorescence; stronger effect = lower value. activity change, % (values are at about 110 or 230 µM). 480,000 tested, 0.15% active; in the data active means activity change below about -30%; inconclusive means mostly about -25% to -30%;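 further: plate controls were DMSO wells for no effect and wells without enzyme for full effect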
#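 Human LDH5 at 2 nM final in Tris HCl pH 7.4 with 0.06 mM NADH and 0.2 mM pyruvate, reacted 5 minutes at room temperature. Remaining NADH coupled via diaphorase/resazurin; resorufin fluorescence read at 0 and 20 minutes, normalized to enzyme-free and DMSO wells.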
# ERG-DNA inh: inhibitors of human ERG Ets domain-DNA interaction; P11308; fluorescence polarization, His-ERG Ets domain / labelled DNA; Potency, µM (top dose mostly 76.9 µM), for the others: at the top dose FP activity, negative = inhibition, usual class: inhibitors; 370,000 tested, 0.028% active; AID 624246; active means well fitted inhibition curve with a large enough effect in the polarisation, with a control signal flat; inconclusive means small, poorly fitted or top-dose-only effect, or effect the other way, or a change in a side signal; inactive means no such curve, though single readings can be large or run the other way; the % refers to the polarisation;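 further: polarization taken with two DNA probes labelled with fluorescein and Texas red; potency means the concentration at half of the fitted maximal effect; % of control where 0% means no effect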
# Target sequence (P11308 whole entry, looked up, the tested form may be a part): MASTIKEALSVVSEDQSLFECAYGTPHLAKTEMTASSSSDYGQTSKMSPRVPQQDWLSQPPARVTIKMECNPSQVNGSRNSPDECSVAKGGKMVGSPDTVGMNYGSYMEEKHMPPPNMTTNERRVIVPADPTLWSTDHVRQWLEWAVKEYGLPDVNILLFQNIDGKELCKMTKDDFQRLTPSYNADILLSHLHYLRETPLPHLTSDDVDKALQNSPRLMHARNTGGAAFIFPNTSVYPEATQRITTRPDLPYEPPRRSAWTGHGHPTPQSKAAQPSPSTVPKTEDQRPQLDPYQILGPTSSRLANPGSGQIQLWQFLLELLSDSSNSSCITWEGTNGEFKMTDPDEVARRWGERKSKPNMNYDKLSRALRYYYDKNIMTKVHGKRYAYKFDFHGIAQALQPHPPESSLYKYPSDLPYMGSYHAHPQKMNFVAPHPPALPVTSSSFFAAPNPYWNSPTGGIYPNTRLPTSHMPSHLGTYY
#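 His-tagged ERG Ets domain (1 uM in the protein solution; 300mM KCl, 50mM Tris-HCl, 1mM EDTA, 1mM DTT, pH 7.5) received compound, then a probe mix of 5 nM fluorescein-DNA and 100nM Texas-615-DNA. Fluorescence polarization was read for both dyes.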
# An asterisk follows results filed as active; u = inconclusive; x = no result shown; ! = a repeat was not active; [ ] = another dose, or the depositor's remark. Unless noted, the call rests on the fitted dose curve; in most records, active means well fitted curve in the direction sought with a large enough effect; inconclusive means small, poorly fitted or top-dose-only effect, or another doubt; inactive means no such curve, though single readings can be large; an effect the other way counts as inactive or inconclusive.
SMILES,Nrf2 activator,Nrf2 inh,A549 viability,ALOX12 inh,LDHA inh,ERG-DNA inh
Cc1nc2nc(N(Cc3cccc(C#N)c3)S(=O)(=O)c3ccccc3)nn2c(C)c1Cl,x,x,x,-4.2%,2.8,x
CCOc1ccc(NC(=O)c2c(NCc3ccc(C)o3)sc3c2CCCCC3)cc1,19.8%,x,-0.8%,39.8µM*,4.9,1.5%
COc1ccc2nc(SCC(=O)N3CCN(S(=O)(=O)c4ccc(C)cc4)C3)[nH]c2c1,x,x,x,-7.9%,6.1,x
CCCc1cc(CN(C)c2nc(CCN)nc3sc(C)c(C)c23)[nH]n1,x,x,x,54.9%,x,x
COc1ccc(Nc2ccc([N+](=O)[O-])cn2)cc1,4.4%,u,-13.1%,28.2µM*,-4.5,0.8%
Oc1ccc(/C=N/Nc2nc(N3CCCCCC3)nc(N3CCCCCC3)n2)c(O)c1,-1.6%,14.6µM*,-18.3%,-1.9%,-4.6,0.4%
CSc1nsc(SC)c1NC(=O)OCCc1ccccn1,0.0%,0.3%,-13.0%,27.7%,-0.8,-9.1%
CCc1ccc(S(=O)(=O)/N=C2\C=C(Nc3ccc(O)cc3)C(=O)c3ccccc32)cc1,-2.1%,8.2µM*,11.6µM*,x,37.0,u
CCOC(=O)c1ccc(NC(=S)NC(=O)C2CCCC2)cc1,0.1%,7.5%,0.1%,39.8µM*,-0.9,19.2%
CCNc1nc(NC(C)(C)C)nc(N2CCCC2)n1,-0.9%,-15.8%,u,-5.3%,-3.7,-4.7%
NC(=O)C1(N)CCOCC1,x,x,x,u,0.7,x
O=C(c1ccc([N+](=O)[O-])o1)N1CCc2ccccc2C1,10.9%,u,-12.6%,-8.1%,0.3,-16.0%
O=[N+]([O-])c1ccc(N/N=C2\CC3CC=CC23)cc1 (configuration not stated),7.8%,u,u,u,-0.6,2.8%
Cc1ccc(C(=O)NNCC(=O)Nc2ccc(Cl)cc2F)cc1,0.5%,-10.7%,10.1%,15.8µM*,-17.3,-14.9%
Cc1ccc(NC(=O)c2ccc(Oc3nccnc3N3CCCCC3)cc2)cc1C,x,x,x,0.6%,-0.1,x
Cc1ccc(C(=O)Nc2cc(Cl)ccc2-n2cncn2)o1,7.0%,18.2%,0.1%,-28.9%,1.7,-2.5%
COc1cccc(C#Cc2c(CO)[nH]c3ccccc23)c1,19.6%,15.6%,-2.9%,50.1µM*,5.4,12.9%
CN(CC(=O)NCc1ccc(Cl)cc1)S(=O)(=O)c1ccc2[nH]c3c(c2c1)CCCC3,-0.1%,16.4µM*,-23.7%,-19.1%,4.5,1.0%
CCC1(C)CC(C(N)=S)CCO1 (configuration not stated),-0.5%,1.1%,0.8%,8.91µM*,-2.4,-6.4%
O=C(c1ccc(Cl)cc1)c1ccccc1C(=O)N1CCN(C(=O)C2CC2)CC1,x,x,x,0.5%,2.8,x
O=C(NCc1ccncc1)c1cccc2cccnc12,x,x,x,u,-0.9,x
Cc1nn(CC(=O)N2CCN(c3ccccn3)CC2)c(=O)c2cc3sccc3n12,-0.3%,29.1µM*,u,x,-4.4,4.0%
COC(=O)Cc1ccc(NC(=S)NCCSc2ccc(C)cc2)cc1,1.5%,-40.0%,-14.7%,44.7µM*,0.4,9.9%
CC(C)c1ccc2c(c1)CC[C@H]1[C@](C)(CN)CCC[C@]21C,-0.9%,u,4.8%,u,-3.4,-22.5%
Cc1ccc(NC(=O)CC(=O)Nc2ccc(C)cc2C)c(C)c1,-0.6%,14.4%,-2.0%,-20.9%,-2.4,2.4%
SMILES,Nrf2 activator,Nrf2 inh,A549 viability,ALOX12 inh,LDHA inh,ERG-DNA inh
COCC(=O)NC[C@H]1O[C@@H](CO)[C@@H](O)[C@H]1N1CCN(c2cccc(C(F)(F)F)c2)CC1,x,x,x,5.7%,x,x
CC1CC(C)CN(C(=O)C(C)N2CCN(S(=O)(=O)c3ccc(C(F)(F)F)cc3)CC2)C1 (configuration not stated),0.5%,18.4µM*,u,-6.8%,-1.3,9.8%
COc1ccc2[nH]c(C)c(C(=O)CN3CCC(C)CC3)c2c1,x,x,x,u,6.9,x
O=C(O)c1ccc(/C=C/C(=O)c2nc3ccccc3s2)cc1,x,x,x,u,9.0,x
CC1=C(C(=O)N2CCOCC2)C(c2ccccc2Cl)C2=C(CCCC2=O)N1 (configuration not stated),x,x,x,12.2%,0.9,x
OC(c1ccccc1)(c1ccccc1)C1CCN(CCCOc2ccc(-c3ccc(F)cc3F)cc2)CC1,x,x,x,39.8µM*,x,x
CNC(NC(=O)c1ccc(Cl)cc1)C(Cl)(Cl)Cl (configuration not stated),x,x,x,41.3%,-24.3,x
O=C1CSc2ccc(C(=O)Nc3ccc(Oc4ccccc4)cc3)cc2N1,x,x,x,u,8.1,x
CC(C)(C)c1ccc(C(=O)NC(=S)NNC(=O)COc2ccccc2)cc1,3.2%,17.1%,-4.9%,31.6µM*,-0.4,4.2%
O=c1cnc(-c2ccc(Cl)cc2)cn1O,1.0%,1.1%,1.9%,50.1µM*,-12.3,-4.4%
COc1ccc(C2c3c(-c4c(C)cc(C)cc4O)n[nH]c3C(=O)N2CCO)cc1OC (configuration not stated),x,x,x,-4.0%,8.1,x
CCCNC(=S)Nc1ccc(F)cc1F,-0.3%,11.6µM*,0.5%,201.6%,-0.1,-0.7%
O=C(O)c1ccc(Cl)c(S(=O)(=O)N2CCCCCC2)c1,0.2%,25.9µM*,u,-11.1%,-5.6,x
Cc1ccc2cc(CCl)c(Cl)nc2c1C,x,x,x,4.47µM*,9.6,x
Cc1sc2ncnc(Sc3ccccc3C(=O)Nc3ccc(Br)cc3)c2c1C,0.2%[9.22 µM],-24.4%,0.0%,10µM*,-4.6,-0.3%
CCOc1ccc(C(=O)Nc2ccc(NC(=O)c3ccco3)c(Cl)c2)cc1Cl,0.1%,20.6µM*,u,240.5%,-4.9,0.6%
CC(=O)N1CCN(c2ccc(NC(=O)COc3c(C)cc(C)cc3Cl)cc2)CC1,x,x,x,12.6µM*,5.4,x
COc1ccccc1OCC(=O)N(Cc1nc(-c2ccc(Cl)cc2)no1)C(C)C,2.9%,-20.8%,-6.1%,-20.0%,-1.8,-0.8%
O=C1Cc2cc(-c3csc(Nc4ccccc4F)n3)ccc2N1,x,x,x,u,-4.3,x
Cn1c(O)c(N=Nc2ccc(F)cc2)c2ccccc21,u,u,0.6%,17.8µM*,2.4,-3.0%
CC(=O)NC(c1ccc(Cl)cc1)c1ccc2cccnc2c1O (configuration not stated),-1.0%,u,0.8%,-21.9%,8.2,1.3%
CCN1CCN(c2c(S(=O)(=O)c3ccc(C)c(C)c3)cnc3cc(OC)c(OC)cc23)CC1,9.2%,9.7%,1.0%,2.1%,-6.1,4.5%
O/N=C(\c1ccc(O)cc1O)c1ccccc1F,x,x,x,u,-31.3*,x
